# Compounds with a hit are over-represented: about 0.4% of the library has one in this group of screens.
# EPAC2 agonist – agonists of human EPAC2 (RAPGEF4) | Q8WZA2 | EPAC2 activation, biochemical qHTS; response scale: 100% = 6.5 mM cAMP response | Potency, µM (highest dose often 154 µM), without a hit: top-dose activation, hits mostly activators | 360,000 tested, 0.079% active | AID 720711; note: nearly all actives have a fitted effect of over 50% in size
#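 qHTS, titration series. 100 nM EPAC2 / 250 nM Rap1B-BODIPY-GDP / 50 uM GDP; RT; ex 480/em 540 nm, 5-min reads to 30 min. Norm. to 6.5 mM cAMP = activation.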
# RGS4 inhibitor – blocks human RGS4-accelerated GTP hydrolysis; P49798; Potency, µM (series often up to 114 µM), for inactives: at the highest dose activity change, negative = inhibition, actives largely listed as inhibitors; Transcreener GDP fluorescence polarization, RGS4-accelerated GTP hydrolysis; 390,000 tested, 0.039% active; AID 504845; note: % is set by controls: 0 for no effect and ±100 for the full control effect; nearly all actives have a fitted effect of over 75% in size
# Target sequence (P49798 whole entry, looked up): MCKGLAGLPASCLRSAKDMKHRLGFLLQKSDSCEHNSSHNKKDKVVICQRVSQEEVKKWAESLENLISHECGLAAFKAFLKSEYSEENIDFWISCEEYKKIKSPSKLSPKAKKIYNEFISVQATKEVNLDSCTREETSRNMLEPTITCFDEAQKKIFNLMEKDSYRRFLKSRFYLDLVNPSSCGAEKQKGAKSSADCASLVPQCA
#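 MLSMR compounds (23 nl, pin-transferred) preincubated 10 min at room temperature with a 500nM (2x) first reagent, then RGS4 at 900nM (2x) plus Transcreener GDP mix added; fluorescence polarization (620/688 nm) read before and after 90 min at 30 °C.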
# EPAC1 antag – EPAC1 (human) antagonism; AID 720709; O95398; EPAC1 GEF assay, Rap1b-BODIPY-GDP exchange fluorescence; 360,000 tested, 0.14% active; Potency, µM (series often up to 115 µM), for the others: at the highest dose activity change, negative = inhibition, usual class: inhibitors;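 note: plate controls were vehicle for no effect and positive control for full effect; nearly all actives have a fitted effect of over 50% in size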
# EPAC2 antagonist – EPAC2 (human) antagonism; Q8WZA2; EPAC2 GEF exchange of Rap1B-BODIPY-GDP, fluorescence; Potency, µM (titrated, usually from 114 µM), for the others: at the top dose activity, negative = inhibition, actives largely listed as inhibitors; 360,000 tested, 0.18% active; note: % is set by controls: 0 for no effect and ±100 for the full control effect; nearly all actives have a fitted effect of over 45% in size
# EPAC1 ag – EPAC1 (human) agonism. O95398. EPAC1 agonist qHTS, biochemical assay; response scale: 100% = response to 6.5 mM cAMP. Potency, µM (titrated, usually from 154 µM), without a hit: at the top dose activation, actives largely listed as activators. 360,000 tested, 0.073% active. AID 720707; note: nearly all actives have a fitted effect of over 60% in size
#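 Read-out is the fluorescence drop as BODIPY-GDP leaves Rap1B (480 nm excitation, 540 nm emission), recorded every 5 minutes over 30 minutes. Reactions held 100 nM EPAC1, 250 nM Rap1B–BODIPY-GDP and 50 uM GDP, with 6.5 mM cAMP setting full activation.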
# ERG-DNA inh – ERG Ets/DNA interaction inhibition; P11308; fluorescence polarization, His-ERG Ets domain / labelled DNA; Potency, µM (doses to about 76.9 µM), inactives show at the top dose FP activity, negative = inhibition, actives largely listed as inhibitors; 370,000 tested, 0.028% active; active = well fitted inhibition curve with a large enough effect in the polarisation, with a control signal flat; inconclusive = small, poorly fitted or top-dose-only effect, or effect the other way, or a change in a side signal; inactive = no such curve, though single readings can be large or run the other way; the % refers to the polarisation;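 note: polarization taken with two DNA probes labelled with fluorescein and Texas red; % of control where 0% means no effect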
# Target sequence (P11308 whole entry, looked up, the tested form may be a part): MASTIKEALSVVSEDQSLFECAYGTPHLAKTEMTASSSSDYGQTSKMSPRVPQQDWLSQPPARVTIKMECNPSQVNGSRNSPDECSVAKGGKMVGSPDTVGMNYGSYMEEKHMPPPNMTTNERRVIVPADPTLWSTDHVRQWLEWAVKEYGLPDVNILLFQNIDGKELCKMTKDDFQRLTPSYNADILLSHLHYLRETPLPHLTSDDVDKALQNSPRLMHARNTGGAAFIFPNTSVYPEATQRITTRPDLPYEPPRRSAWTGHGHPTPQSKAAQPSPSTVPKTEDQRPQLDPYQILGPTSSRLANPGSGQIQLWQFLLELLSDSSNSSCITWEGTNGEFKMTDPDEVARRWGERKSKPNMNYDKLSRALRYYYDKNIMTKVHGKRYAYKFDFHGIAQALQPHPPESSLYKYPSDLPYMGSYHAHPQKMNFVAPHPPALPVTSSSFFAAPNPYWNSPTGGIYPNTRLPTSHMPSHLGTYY
#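 His-tagged ERG Ets domain (1 uM in the protein solution; 300mM KCl, 50mM Tris-HCl, 1mM EDTA, 1mM DTT, pH 7.5) received compound, then a probe mix of 5 nM fluorescein-DNA and 100nM Texas-615-DNA. Fluorescence polarization was read for both dyes.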
# Numbers without * were called inactive; i = inactive; ? = inconclusive; nt = no result given; ! = not active in a repeat; [ ] = another dose, or the depositor's remark. Unless noted, calls come from the whole dose curve; as a rule, active = well fitted curve in the direction sought with a large enough effect; inconclusive = small, poorly fitted or top-dose-only effect, or another doubt; inactive = no such curve, though single readings can be large; an effect the other way counts as inactive or inconclusive. Potency is the fitted concentration of half-maximal effect.
SMILES,EPAC2 agonist,RGS4 inhibitor,EPAC1 antag,EPAC2 antagonist,EPAC1 ag,ERG-DNA inh
CCc1ccc(NC(=O)/C(C#N)=C/c2cc3ccc(C)cc3nc2N2CCOCC2)cc1,100µM*,-3.4%,6.5%,8.5%,-1.4%,?
O=c1c2ccccc2ncn1-c1ccc(Cl)cc1Cl,15.3%,4.7%,-1.2%,?,14.2%,-19.9%
O=C(Nc1cc(C(=O)Nc2ccccc2C(=O)O)cc(C(=O)Nc2ccccc2C(=O)O)c1)c1ccccc1,11.7%,-1.8%,10µM*,-11.9%,2.6%,4.7%
CCc1ccc(CN2CCCC(C(=O)Nc3ccccc3-c3ccc(OC)cc3)C2)o1 (stereo not given),1.0%,-21.5%,-15.1%,?,4.4%,31.6µM*
CN(N=Nc1ccc([N+](=O)[O-])cc1)c1ccccc1,100µM*,-13.4%,79.4µM*,347.4%,-793.2%,11.8%
CCc1ccc(CNC(=O)c2ccc(NC(=O)N3CCSc4ncccc43)cc2)cc1,nt,23.0%,nt,nt,nt,-1.6%
COC(=O)C(Cc1ccccc1)NS(=O)(=O)c1cc(Br)ccc1Br (stereo not given),nt,-12.9%,nt,nt,nt,nt
CC1(C)CC(=O)C2=C(C1)c1c(ccc3ccccc13)NC2c1ccc(C(=O)O)cc1 (stereo not given),24.9%,13.0%,4.3%,-2.6%,-4.0%,-1.1%
COc1cccc(C2CC(c3cccs3)=NN2C(=O)c2ccco2)c1O (stereo not given),5.4%,-13.3%,-28.3%,35.5µM*,-11.9%,4.6%
CCOC(=O)c1sc(N2C(=O)C(O)=C(C(=O)c3ccco3)C2c2cccc([N+](=O)[O-])c2)nc1C (stereo not given),-14.1%,-9.7%,22.4µM*,8.8%,-8.6%,1.7%
O=C(Nc1ccc([N+](=O)[O-])cc1Cl)c1ccccc1O,nt,27.2%,nt,nt,nt,nt
C[C@@H](NC(=O)C1(c2ccccc2)CCN(C(=O)OC(C)(C)C)CC1)C(=O)N[C@@H](C(=O)O)c1ccccc1,-6.4%,-3.6%,56.2µM*,?,-22.5%,10.5%
COc1ccc(-c2cc3ccccc3c(=O)o2)cc1,14.7%,nt,-9.8%,-6.1%,1.5%,nt
N#C/C(=C\c1ccc(N2CCOCC2)o1)c1ccccc1,13.3%,?,6.2%,-0.7%,17.2%,nt
CCn1cc(/C=C/c2cc[n+](C)cc2)c2ccccc21,?,?,5.6%,44.9%,-7.4%,14.4%
Nc1nc(SCC(=O)Nc2cccc(Oc3ccccc3)c2)n[nH]1,12.4%,-2.7%,-23.3%,3.4%,-0.4%,3.9%
CCN(CC)c1nc(N)c2c(N)n(-c3ccccc3C)c(=S)c(C#N)c2c1C#N,-9.8%,-36.0%,89.1µM*,-6.6%,-23.2%,2.0%
CCC(=O)N1CCc2cc(S(=O)(=O)NC(C(=O)NCCc3ccccc3)C(C)C)ccc21 (stereo not given),nt,2.5%,nt,nt,nt,-1.2%
O=C(NCCOc1ccc(F)cc1)c1ccccc1SCc1ccccc1,9.1%,22.4%,-7.4%,50.1µM*,16.4%,-2.4%
COc1ccc(-c2csc3ncn(-c4ccc(C)cc4)c(=O)c23)cc1OC,5.8%,13.0%,-26.6%,44.7µM*,-0.2%,12.8%
CCCCOc1c(Br)cc(/C=N/O)cc1OCC,-2.5%,-0.2%,?,28.2µM*,-10.4%,4.7%
O=C(CSc1nc2nc(-c3cccs3)cc(C(F)(F)F)c2c(=O)[nH]1)Nc1ccc(F)c(F)c1,-7.7%,-17.3%,79.4µM*,-21.6%,-10.5%,3.5%
CCCCCCc1cc2cc(C(=O)NC)c(=N)oc2cc1O,100µM*,-32.1%,3.6%,15.7%,9.6%,1.5%
CCN(CC)C(=O)Cn1cnc2c1c(=O)n(C)c(=O)n2C,3.1%,4.9%,-7.4%,-2.8%[57.1 µM],3.7%,-1.9%
CC1(C)CC(=O)C2=C(C1)c1c(ccc3ccccc13)NC2c1cc([N+](=O)[O-])cc([N+](=O)[O-])c1O (stereo not given),-16.3%,-42.3%,31.6µM*,79.4µM*,-10.8%,-3.3%
SMILES,EPAC2 agonist,RGS4 inhibitor,EPAC1 antag,EPAC2 antagonist,EPAC1 ag,ERG-DNA inh
Nc1nc(N2CCN(Cc3ccccc3)CC2)n[nH]1,6.9%,9.1%,0.6%,-3.9%,6.1%,35.5µM*
O=c1[nH]cc(N=Cc2cc(Cl)cc(Cl)c2O)c(=O)[nH]1,-7.7%,?,-6.0%,-17.3%,100µM*,-5.8%
Cc1ccc(CNC(=O)c2cccc3c2C(=O)c2ccc(N4CCCCC4)cc2S3(=O)=O)cc1,56.2µM*,-13.7%,319.6%,309.4%,10µM*,-3.4%
COc1cccc(CN2C(=O)C(C)Oc3ccccc32)c1 (stereo not given),1.0%,-19.5%[56.9 µM],-8.2%,-15.6%,12.2%,1.3%
Fc1ccc(C2=CC(c3ccco3)n3ncnc3N2)cc1 (stereo not given),-3.4%,-5.2%,7.3%,11.4%,-0.1%,11.9%
O=C(O)c1ccccc1-c1ccc(/C=C/c2cc(C(F)(F)F)[nH]c(=O)n2)o1,100µM*,1.8%,i,443.6%,56.2µM*,-23.1%
N#C/C(=C/c1ccc(N2CCCCC2)o1)C(=O)Nc1ccc(Cl)cc1,100µM*,-13.3%,0.8%,5.2%,100µM*,-5.3%
COC(=O)CC1(c2ccccc2)C(=O)c2ccccc2C1=O,12.1%,10.7%,-7.3%,-4.5%,8.3%,-3.7%
Cc1cc2ccccc2n1CCNC(=O)c1ccc(Br)cc1,nt,-15.6%,nt,nt,nt,-4.2%
CCOc1ccccc1CNCCCSc1nnnn1C,nt,-4.7%,nt,nt,nt,0.5%
CSC1=NCCN1C(=O)c1ccc2c(c1)OCO2,-6.4%,16.0%,9.3%,-3.6%,4.1%,-1.1%
Cc1ccc(-n2nc3ccc(NC(=O)/C=C/c4ccco4)cc3n2)cc1,-0.5%,?,22.4µM*,-16.0%,-1.0%,-3.7%
CCCCCCOC(=O)C(C#N)c1nc2ccccc2nc1N1CCCCC1 (stereo not given),18.9%,7.7%,94.6%,-3.6%,112µM*,6.0%
Cc1c(CCC(=O)O)c(=O)oc2c(C)c3occ(-c4ccc(Cl)cc4)c3cc12,?,-24.1%,39.8µM*,-13.8%,?,2.0%
CCOC(=O)CC(=O)CSc1nc(CC)c(C)cc1C#N,23.3%,-16.2%,-19.0%,0.8%,2.6%,-2.3%
CCOc1ccccc1NC1c2ccccc2C(=O)N1Cc1ccco1 (stereo not given),11.7%,-21.6%,3.3%,15.8µM*,3.9%,1.1%
O=[N+]([O-])c1ccc(NN=Cc2cccc(O)c2)nc1,8.2%,5.3%,-4.2%,-11.6%,-3.2%,-1.3%

# Screens as filed in PubChem.
